Measured values: PubChem BioAssay AID488969 (Vanderbilt High Throughput Screening Facility, 2010)
Several values for one entry are separate records, joined by “and”; a condition that tells them apart may be missing. Identical values can stand only once. The full ranking holds about 110,000 compounds; the median of “z-score” is about -0.1, and the highest 2% start at about 2. This is one part of a sample in which the highest values are shown more often than they occur. Activity calls are given as the source filed them.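 The calls were made as follows: active = z-score in the third read window above 3 or below -3; inactive = the rest.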

target: Metabotropic glutamate receptor 8 (Rattus norvegicus) (UniProt P70579); assay: rat mGluR8 modulators via GIRK flux, primary screen, cell-based, thallium flux, HTS (AID 488969); conditions: HEK293 rat mGluR8, GIRK (G protein-gated inwardly rectifying potassium channel) thallium flux, FluoZin2; at 10 µM; stronger effect = higher value; submaximal glutamate (EC20) added with thallium
Sequence (P70579 whole entry, looked up): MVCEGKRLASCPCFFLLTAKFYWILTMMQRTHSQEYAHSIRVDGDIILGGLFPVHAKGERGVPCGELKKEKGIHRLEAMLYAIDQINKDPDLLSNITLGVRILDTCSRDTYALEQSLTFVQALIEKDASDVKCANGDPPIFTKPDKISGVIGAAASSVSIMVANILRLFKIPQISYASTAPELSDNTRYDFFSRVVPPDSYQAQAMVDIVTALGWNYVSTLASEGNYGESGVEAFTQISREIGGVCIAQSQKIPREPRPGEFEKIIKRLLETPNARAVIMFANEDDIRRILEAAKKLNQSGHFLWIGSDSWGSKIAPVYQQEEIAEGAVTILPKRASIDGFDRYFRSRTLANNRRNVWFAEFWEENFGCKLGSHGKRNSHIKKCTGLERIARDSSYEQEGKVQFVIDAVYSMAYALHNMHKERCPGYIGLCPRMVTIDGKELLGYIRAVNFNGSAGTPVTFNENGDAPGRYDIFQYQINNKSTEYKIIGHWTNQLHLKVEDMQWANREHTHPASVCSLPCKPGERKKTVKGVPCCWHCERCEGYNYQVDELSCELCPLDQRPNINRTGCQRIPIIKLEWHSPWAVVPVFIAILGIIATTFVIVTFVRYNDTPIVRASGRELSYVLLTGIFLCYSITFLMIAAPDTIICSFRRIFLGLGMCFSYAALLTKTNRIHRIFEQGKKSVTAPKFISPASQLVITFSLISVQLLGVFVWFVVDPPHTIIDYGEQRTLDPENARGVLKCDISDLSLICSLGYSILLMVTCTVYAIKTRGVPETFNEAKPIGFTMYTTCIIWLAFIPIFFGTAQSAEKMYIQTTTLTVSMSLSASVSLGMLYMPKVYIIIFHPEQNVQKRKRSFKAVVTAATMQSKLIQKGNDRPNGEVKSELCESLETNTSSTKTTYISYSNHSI

Question: `COc1ccc(NC(=O)c2ocnc2C)cc1OC` was tested. Which z-score did it give?
Answer: The z-score was -0.369.

Question: How did the z-score turn out when `O=C(NCc1cccs1)C1CCN(S(=O)(=O)c2cccs2)CC1` was run?
Answer: The z-score was -0.232.

Question: `O=C(Nc1ccc2[nH]c(=S)sc2c1)c1ccccc1` was tested. Which z-score did it give?
Answer: Its z-score is 11.9 (active).

Question: How did the z-score turn out when `CCc1nnc(NC(=O)C2CCCN2S(=O)(=O)c2ccc(F)cc2)s1` (stereo not drawn) was run?
Answer: The z-score was 0.145.

Question: `CCCCCCCCSc1n[nH]c(N)n1` was tested. Which z-score did it give?
Answer: Its z-score is 0.0327.

Question: Which z-score does the source give for `c1cncc(C(c2nnnn2C2CCCC2)N2CCN(Cc3ccc4c(c3)OCO4)CC2)c1` (stereo not drawn) here?
Answer: Its z-score is 0.0897.

Question: With `Cc1ccc(-n2cc[nH]c2=S)cc1C` as the compound, how does the z-score read?
Answer: The z-score was 1.42.

Question: `COC(=O)C1C2C=CC3(CN(C4CCCC4)C(=O)C13)O2` (stereo not drawn) was tested. Which z-score did it give?
Answer: The z-score was -1.65.

Question: For `Cc1cccc(C(=O)NC(=S)Nc2ccc(S(=O)(=O)N3CCCCC3)cc2)c1`, which z-score is on record?
Answer: The z-score was -0.0168.

Question: Which z-score does the source give for `O=C(CCNC(=O)Cn1ccc2ccccc2c1=O)NCCN1CCN(c2cccc(Cl)c2)CC1` here?
Answer: Its z-score is -0.463.

Question: How did the z-score turn out when `O=C(N/N=C/c1ccc(OC(=O)c2ccccc2)cc1)c1ccc(CN2CCOCC2)cc1` was run?
Answer: Its z-score is 0.54.

Question: Which z-score does the source give for `Cc1[nH]n2c(=O)c3c(nc2c1-c1ccccc1)CCC3` here?
Answer: The z-score was -1.66.

Question: How did the z-score turn out when `COC(=O)C1=C(C)N(Cc2ccc(OC)cc2)C(=O)C1` was run?
Answer: Its z-score is -0.151.

Question: With `Cc1ccc2oc(C(=O)Nc3nnc(C)s3)c(C)c2c1` as the compound, how does the z-score read?
Answer: Its z-score is -0.9.

Question: How did the z-score turn out when `O=C(NC(=S)Nc1ccc(N2CCOCC2)c(Cl)c1)C(c1ccccc1)c1ccccc1` was run?
Answer: Its z-score is 0.604.

Question: `O=C(CSc1nc(C2CCCCC2)nc2ccccc12)NCc1ccc2c(c1)OCO2` was tested. Which z-score did it give?
Answer: The z-score was -1.07.

Question: With `O=C(CN1C(=O)c2ccccc2C1=O)Nc1ccc2c(c1)OCO2` as the compound, how does the z-score read?
Answer: The z-score was -0.335.

Question: For `CN=C1SC(CC(=O)Nc2sc(C)c(C)c2C(=O)OC)C(=O)N1C` (stereo not drawn), which z-score is on record?
Answer: Its z-score is -0.51.

Question: How did the z-score turn out when `Cc1nn(-c2ccccc2)c(C)c1/C=N/NC(=O)c1cc(-c2cccc3ccccc23)n[nH]1` was run?
Answer: The z-score was -0.481.

Question: With `CCCOc1ccc(C(=O)NNC(=S)NC(=O)c2cc(-c3ccccc3)nc3ccccc23)cc1` as the compound, how does the z-score read?
Answer: Its z-score is 0.558.

Question: How did the z-score turn out when `CCOC(=O)Cc1csc(NC(=O)CC)n1` was run?
Answer: The z-score was 1.77.

Question: For `COc1ccccc1NC(=O)CC1COc2ccccc2O1` (stereo not drawn), which z-score is on record?
Answer: The z-score was 0.0423.

Question: How did the z-score turn out when `O=C(NCc1cccnc1)c1cccc(C(F)(F)F)c1` was run?
Answer: The z-score was -0.793.

Question: Which z-score does the source give for `CCn1nc([N+](=O)[O-])c(C(C#N)c2nc3ccccc3n2C)c(Cl)c1=O` (stereo not drawn) here?
Answer: The z-score was -0.682.

Question: With `CN(C(=O)COC(=O)c1ccccc1SCC(=O)NC1CCCCCCC1)C1CCS(=O)(=O)C1` (stereo not drawn) as the compound, how does the z-score read?
Answer: The z-score was -0.32.

Question: Which z-score does the source give for `Cc1ccc(C(=O)O)cc1S(=O)(=O)N1CCC(C(=O)O)CC1` here?
Answer: Its z-score is 0.299.

Question: For `COC(=O)c1cc(OC)c(OC)cc1NCC(=O)Nc1ccc(OC)c(OC)c1`, which z-score is on record?
Answer: The z-score was -0.419.

Question: How did the z-score turn out when `Cc1ccccc1C(=O)NC(=S)Nc1ccccc1C(F)(F)F` was run?
Answer: The z-score was 1.41.

Question: How did the z-score turn out when `O=C(NC(=S)Nc1ccc(N2CCOCC2)cc1)c1cccc(Cl)c1` was run?
Answer: The z-score was 4.95 (active).

Question: For `COC(=O)c1ccc(CSc2nnc(Nc3cccc(OC)c3)s2)o1`, which z-score is on record?
Answer: The z-score was 0.67.

Question: Which z-score does the source give for `O=C(NCCSc1c[nH]c2ccccc12)c1ccco1` here?
Answer: Its z-score is 3.57 (active).

Question: For `O=C(Nc1ccc(S(=O)(=O)Nc2ncccn2)cc1)c1ccc(Br)s1`, which z-score is on record?
Answer: Its z-score is 0.347.

Question: `COc1ccc(C2/C(=C(/O)c3ccccc3)C(=O)C(=O)N2CCO)cc1` (stereo not drawn) was tested. Which z-score did it give?
Answer: The z-score was -0.0153.

Question: With `COC(=O)c1c(NS(=O)(=O)c2cccs2)sc2c1CCCC2` as the compound, how does the z-score read?
Answer: The z-score was 6.32 (active).

Question: How did the z-score turn out when `CC1(C)C(=O)OC(c2cccn2-c2ccc([N+](=O)[O-])cc2)C(C)(C)C1=O` (stereo not drawn) was run?
Answer: The z-score was -0.471.

Question: With `CCOC(=O)N1CCC(NCCNC(=O)c2ccccc2)CC1` as the compound, how does the z-score read?
Answer: The z-score was 0.292.

Question: Which z-score does the source give for `Cc1cccc(N2CCN(C(=O)Cn3nc(Cc4ccncc4)c4ccccc4c3=O)CC2)c1C` here?
Answer: The z-score was -0.488.

Question: For `COc1ccc(CNC(=O)CN(Cc2ccc(C)cc2)S(=O)(=O)c2ccc(Cl)cc2)cc1`, which z-score is on record?
Answer: Its z-score is 0.0059.

Question: With `CCN(CC)c1ccc(NC(=O)CSc2nc3ccccc3c(=O)[nH]2)cc1` as the compound, how does the z-score read?
Answer: Its z-score is -0.106.

Question: `CCc1ccc(/C=c2\s/c(=C\C(=O)C(C)(C)C)[nH]c2=O)cc1` was tested. Which z-score did it give?
Answer: Its z-score is 7.24 (active).

Question: With `CC1CCN(C(=S)NC(=O)c2ccccc2)CC1` as the compound, how does the z-score read?
Answer: The z-score was 4.42 (active).

Question: Which z-score does the source give for `O=C(NCC1CCCO1)c1ccc2c(=O)n(CC3CCCO3)c(=S)[nH]c2c1` (stereo not drawn) here?
Answer: The z-score was 0.352.

Question: `Cc1cc(NS(=O)(=O)c2ccc(NC(=S)NC(=O)c3ccc(F)cc3)cc2)no1` was tested. Which z-score did it give?
Answer: Its z-score is -0.0103.

Question: How did the z-score turn out when `COc1cc(NC(=O)c2ccc(COCC(F)(F)F)cc2)cc(OC)c1OC` was run?
Answer: The z-score was -0.608.

Question: `COc1ccc(CC(=O)NCc2ccc3c(c2)OCO3)cc1` was tested. Which z-score did it give?
Answer: Its z-score is -0.347.

Question: With `CN(C)C(=O)CSc1cccc2cccnc12` as the compound, how does the z-score read?
Answer: The z-score was 7 (active).

Question: How did the z-score turn out when `CN(C)S(=O)(=O)N(CC(=O)Nc1cccc(F)c1)c1ccccc1` was run?
Answer: Its z-score is 0.587.

Question: Which z-score does the source give for `N#Cc1c(NC(=S)NC(=O)c2ccccc2)sc2c1CCCC2` here?
Answer: Its z-score is 0.0146.

Question: For `COCCNS(=O)(=O)c1ccc(-c2ccc(C)cc2)cc1`, which z-score is on record?
Answer: The z-score was -0.0903.

Question: How did the z-score turn out when `COC(=O)C1=C(C(=O)c2ccccc2)C(c2ccc(OC)c(OC)c2)Nc2nnnn21` (stereo not drawn) was run?
Answer: Its z-score is 0.0695.

Question: `O=C(NNC(=O)c1sccc1-n1cccc1)c1ccc(Cl)cc1` was tested. Which z-score did it give?
Answer: The z-score was 3.06 (active).

Question: For `O=C(NC(=S)NCCc1ccccc1)c1ccccc1`, which z-score is on record?
Answer: Its z-score is 1.9.

Question: Which z-score does the source give for `CCOC(=O)c1c(NS(=O)(=O)Cc2ccccc2)sc2c1CCCC2` here?
Answer: Its z-score is 17.1 (active).

Question: With `O=S(=O)(Cc1ccccc1Cl)Nc1ccccn1` as the compound, how does the z-score read?
Answer: The z-score was 1.91.

Question: How did the z-score turn out when `Cc1cccc(NC(=O)c2ccoc2C)n1` was run?
Answer: The z-score was 2.35.

Question: How did the z-score turn out when `O=C(NC1CCCCCC1)c1cccc(N2CCCC2=O)c1` was run?
Answer: Its z-score is -0.399.

Question: With `CCOc1ccc(C(=O)Nc2cc(=O)n(C)c(=O)n2C)cc1` as the compound, how does the z-score read?
Answer: Its z-score is -0.395.

Question: Which z-score does the source give for `CC1(C)COC(c2cc([N+](=O)[O-])ccc2Cl)=N1` here?
Answer: The z-score was -0.41.

Question: `O=C(CN1C(=O)NC2(CCCC2)C1=O)Nc1ccc(F)cc1` was tested. Which z-score did it give?
Answer: The z-score was 0.19.

Question: Which z-score does the source give for `O=c1c2cccnc2[nH]c(=S)n1Cc1ccccc1` here?
Answer: Its z-score is 3 (active).

Question: With `COc1nc(C#N)c(N2CCOCC2)o1` as the compound, how does the z-score read?
Answer: Its z-score is -0.118.

Question: How did the z-score turn out when `O=C(NC(=S)Nc1ccccc1N1CCCC1)c1ccc([N+](=O)[O-])cc1` was run?
Answer: Its z-score is 14.4 (active).

Question: With `COc1cc(C(=O)CSc2nncn2C)cc(OC)c1OC` as the compound, how does the z-score read?
Answer: The z-score was -0.245.

Question: `CN=c1scc(C)n1/N=C/c1ccc(O)c(O)c1O` was tested. Which z-score did it give?
Answer: The z-score was -0.648.

Question: Which z-score does the source give for `CCNC(=S)NNC(=O)c1cccc(Br)c1` here?
Answer: Its z-score is 0.0953.

Question: `CCc1ccc2c(c1)/C(=C/C(=O)c1cccs1)C(=O)N2` was tested. Which z-score did it give?
Answer: Its z-score is -0.314.

Question: Which z-score does the source give for `S=c1[nH]cnc2scc(-c3ccccc3)c12` here?
Answer: Its z-score is 13.1 (active).

Question: With `Oc1c(C=NCc2ccncc2)sc2ccccc12` as the compound, how does the z-score read?
Answer: Its z-score is 2.11.

Question: How did the z-score turn out when `Cc1ccc(-c2cc(-c3ccccc3C)[nH]n2)c(O)c1` was run?
Answer: Its z-score is -0.115.

Question: For `Cc1ccc(C(=O)NC(=S)Nc2ccccc2C(F)(F)F)cc1C`, which z-score is on record?
Answer: The z-score was 5.48 (active).

Question: Which z-score does the source give for `CC(=O)N1N=C(c2ccc(C)cc2)OC1c1ccc(C(C)C)cc1` (stereo not drawn) here?
Answer: The z-score was -0.402.

Question: How did the z-score turn out when `C=CCNC(=S)Nc1nc2c(cc1C(=O)OCC)CCCC2` was run?
Answer: Its z-score is 7.76 (active).

Question: Which z-score does the source give for `O=C(O)CC(=O)NC12CC3CC(CC(C3)C1)C2` here?
Answer: The z-score was -0.251 and -0.244.
